Holding throughout (test): DAPPL (digital affinity profiling via proximity ligation, sequencing); 10 mM Tris-HCl pH 7.5, 50 mM NaCl, 1 mM DTT, 4% glycerol, room temperature, 30 min; GST-TFs on glutathione beads, 16-mer random dsDNA library, 0.1% formaldehyde crosslink after washing; high values mean tight binding
Conditions in all cases: protein: recombinant; tags: N-terminal GST; dsDNA, one strand shown

The target of one assay is T1, FLI1 (Homo sapiens, UniProt Q01543 1-452).
T1 sequence: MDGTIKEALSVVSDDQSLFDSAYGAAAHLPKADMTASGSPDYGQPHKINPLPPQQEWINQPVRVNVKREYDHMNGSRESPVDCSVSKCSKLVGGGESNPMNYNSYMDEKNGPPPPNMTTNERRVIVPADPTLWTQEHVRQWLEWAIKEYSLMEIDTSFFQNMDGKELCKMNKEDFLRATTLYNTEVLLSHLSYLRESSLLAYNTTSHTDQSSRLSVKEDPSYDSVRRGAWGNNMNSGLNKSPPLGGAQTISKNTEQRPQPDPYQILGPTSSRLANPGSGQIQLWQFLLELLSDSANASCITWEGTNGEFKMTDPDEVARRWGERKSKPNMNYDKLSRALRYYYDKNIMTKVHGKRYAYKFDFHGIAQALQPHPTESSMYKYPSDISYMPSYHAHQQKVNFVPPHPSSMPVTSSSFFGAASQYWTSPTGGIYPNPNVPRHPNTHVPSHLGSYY
The method in brief: (§1)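 A tag-only sample was pooled with DNA-barcoded human transcription factors that had been expressed in yeast as GST fusions and captured on glutathione beads. The pools were incubated for 30 min at room temperature with 200 nmole of a random double-stranded 16-mer DNA library in Tris/NaCl/DTT/glycerol buffer, then washed, crosslinked with 0.1% formaldehyde, proximity-ligated (BsaI/T4 ligase, 1 h, 37 °C), PCR-amplified and sequenced on an Illumina NextSeq500. Binding signal is each hexamer's read frequency for a factor divided by its frequency for the tag-only sample.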

The next assay has as its target T2, ELK1 (Homo sapiens, UniProt P19419 1-428).
T2 sequence: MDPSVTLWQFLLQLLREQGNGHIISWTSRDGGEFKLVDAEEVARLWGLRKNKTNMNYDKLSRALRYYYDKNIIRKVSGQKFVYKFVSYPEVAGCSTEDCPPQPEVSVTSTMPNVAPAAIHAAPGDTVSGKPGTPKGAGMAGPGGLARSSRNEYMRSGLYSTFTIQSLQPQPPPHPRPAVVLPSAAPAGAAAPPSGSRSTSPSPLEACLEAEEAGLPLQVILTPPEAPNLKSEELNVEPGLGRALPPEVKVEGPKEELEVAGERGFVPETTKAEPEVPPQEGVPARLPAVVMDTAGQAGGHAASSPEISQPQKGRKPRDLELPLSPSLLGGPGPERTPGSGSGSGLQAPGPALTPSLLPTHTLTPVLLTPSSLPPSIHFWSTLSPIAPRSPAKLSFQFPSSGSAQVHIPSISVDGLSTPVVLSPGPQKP
Summed up: as §1

Another assay has as its target T3, GABPA (Homo sapiens, UniProt Q06546 1-454).
T3 sequence: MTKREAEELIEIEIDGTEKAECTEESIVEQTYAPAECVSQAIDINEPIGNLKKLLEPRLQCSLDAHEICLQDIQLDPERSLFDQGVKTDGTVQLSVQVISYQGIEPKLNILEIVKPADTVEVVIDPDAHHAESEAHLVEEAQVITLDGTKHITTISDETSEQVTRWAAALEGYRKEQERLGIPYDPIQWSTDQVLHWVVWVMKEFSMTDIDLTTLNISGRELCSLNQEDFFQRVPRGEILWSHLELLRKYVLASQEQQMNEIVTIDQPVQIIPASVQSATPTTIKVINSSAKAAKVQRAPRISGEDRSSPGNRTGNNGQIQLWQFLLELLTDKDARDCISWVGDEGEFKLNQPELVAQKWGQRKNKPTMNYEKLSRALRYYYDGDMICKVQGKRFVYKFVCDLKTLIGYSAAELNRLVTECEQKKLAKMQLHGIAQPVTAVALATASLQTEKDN
The method in brief: as §1

For the next assay, the target named is T4, ERG (Homo sapiens, UniProt P11308 1-479).
T4 sequence: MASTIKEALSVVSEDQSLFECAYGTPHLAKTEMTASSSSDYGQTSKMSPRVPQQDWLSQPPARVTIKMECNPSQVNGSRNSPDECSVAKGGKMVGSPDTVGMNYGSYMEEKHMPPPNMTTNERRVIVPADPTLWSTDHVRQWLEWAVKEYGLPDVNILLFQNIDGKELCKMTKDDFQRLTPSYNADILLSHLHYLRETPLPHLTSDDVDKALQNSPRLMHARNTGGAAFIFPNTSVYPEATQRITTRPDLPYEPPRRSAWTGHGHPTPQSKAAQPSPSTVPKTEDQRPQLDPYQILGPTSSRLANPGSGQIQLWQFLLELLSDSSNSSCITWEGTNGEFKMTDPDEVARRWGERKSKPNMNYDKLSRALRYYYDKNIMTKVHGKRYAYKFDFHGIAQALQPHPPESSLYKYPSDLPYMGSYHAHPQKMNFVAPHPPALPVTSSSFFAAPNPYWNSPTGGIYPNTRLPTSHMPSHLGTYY
The method in brief: as §1

The next assay has as its target ELF1 (Homo sapiens, UniProt P32519 1-619). Summed up: as §1
The target of another assay is T5, EHF (Homo sapiens, UniProt Q9NZC4 1-300).
T5 sequence: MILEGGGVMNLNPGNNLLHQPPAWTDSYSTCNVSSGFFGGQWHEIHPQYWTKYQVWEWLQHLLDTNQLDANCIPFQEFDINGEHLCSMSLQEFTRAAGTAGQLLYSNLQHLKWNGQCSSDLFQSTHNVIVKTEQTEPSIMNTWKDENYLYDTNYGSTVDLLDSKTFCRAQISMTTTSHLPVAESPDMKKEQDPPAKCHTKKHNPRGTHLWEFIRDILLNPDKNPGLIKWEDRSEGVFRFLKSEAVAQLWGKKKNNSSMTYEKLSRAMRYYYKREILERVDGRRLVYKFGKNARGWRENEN
Summed up: as §1

For a further assay, the target named is SPI1 (Homo sapiens, UniProt P17947 1-270). The method in brief:
as §1

For a further assay, the target named is SPIB (Homo sapiens, UniProt Q01892 1-262). The method in brief:
as §1

Another assay concerns the target T6, FEV (Homo sapiens, UniProt Q99581 1-238).
T6 sequence: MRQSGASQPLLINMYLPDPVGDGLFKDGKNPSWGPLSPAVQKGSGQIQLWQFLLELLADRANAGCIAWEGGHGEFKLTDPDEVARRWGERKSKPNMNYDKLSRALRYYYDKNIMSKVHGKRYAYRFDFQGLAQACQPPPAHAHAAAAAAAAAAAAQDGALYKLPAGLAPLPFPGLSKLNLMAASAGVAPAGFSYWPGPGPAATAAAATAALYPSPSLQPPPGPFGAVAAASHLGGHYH
Summed up:
as §1

For the next assay, the target named is ETV5 (Homo sapiens, UniProt P41161 1-510). The method in brief:
as §1

The next assay concerns the target ELF4 (Homo sapiens, UniProt Q99607 1-663). Summed up:
as §1

A further assay deals with ETV1 (Homo sapiens, UniProt P50549 1-477). The method in brief:
as §1

The target of a further assay is T7, ERF (Homo sapiens, UniProt P50548 1-548).
T7 sequence: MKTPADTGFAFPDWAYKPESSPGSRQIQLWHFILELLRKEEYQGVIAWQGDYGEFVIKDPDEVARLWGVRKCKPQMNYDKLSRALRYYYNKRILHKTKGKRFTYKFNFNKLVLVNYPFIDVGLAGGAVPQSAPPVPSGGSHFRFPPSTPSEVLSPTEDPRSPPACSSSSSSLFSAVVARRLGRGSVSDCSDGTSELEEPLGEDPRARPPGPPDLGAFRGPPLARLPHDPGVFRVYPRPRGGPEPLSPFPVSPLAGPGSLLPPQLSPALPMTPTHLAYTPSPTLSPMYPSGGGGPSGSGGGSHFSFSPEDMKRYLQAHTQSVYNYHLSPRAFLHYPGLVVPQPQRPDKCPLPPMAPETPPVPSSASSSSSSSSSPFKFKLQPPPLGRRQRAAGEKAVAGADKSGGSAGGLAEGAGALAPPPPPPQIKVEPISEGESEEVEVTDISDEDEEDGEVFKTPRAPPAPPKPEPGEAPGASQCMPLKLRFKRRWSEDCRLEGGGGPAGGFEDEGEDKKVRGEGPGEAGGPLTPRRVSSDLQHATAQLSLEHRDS
The method in brief: as §1

For another assay, the target named is T8, ETV3L (Homo sapiens, UniProt Q6ZN32 1-361).
T8 sequence: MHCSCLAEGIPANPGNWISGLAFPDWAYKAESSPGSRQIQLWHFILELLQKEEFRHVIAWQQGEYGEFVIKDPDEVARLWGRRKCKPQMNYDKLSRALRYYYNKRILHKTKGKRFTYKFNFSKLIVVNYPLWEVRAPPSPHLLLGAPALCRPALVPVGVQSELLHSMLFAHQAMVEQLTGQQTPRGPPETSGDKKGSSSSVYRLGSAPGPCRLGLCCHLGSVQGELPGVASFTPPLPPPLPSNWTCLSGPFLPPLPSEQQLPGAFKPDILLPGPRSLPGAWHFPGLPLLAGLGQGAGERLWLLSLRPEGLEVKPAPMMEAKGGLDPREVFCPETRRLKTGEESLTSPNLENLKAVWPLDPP
The method in brief: as §1

Another assay has as its target T9, ETS2 (Homo sapiens, UniProt P15036 1-469).
T9 sequence: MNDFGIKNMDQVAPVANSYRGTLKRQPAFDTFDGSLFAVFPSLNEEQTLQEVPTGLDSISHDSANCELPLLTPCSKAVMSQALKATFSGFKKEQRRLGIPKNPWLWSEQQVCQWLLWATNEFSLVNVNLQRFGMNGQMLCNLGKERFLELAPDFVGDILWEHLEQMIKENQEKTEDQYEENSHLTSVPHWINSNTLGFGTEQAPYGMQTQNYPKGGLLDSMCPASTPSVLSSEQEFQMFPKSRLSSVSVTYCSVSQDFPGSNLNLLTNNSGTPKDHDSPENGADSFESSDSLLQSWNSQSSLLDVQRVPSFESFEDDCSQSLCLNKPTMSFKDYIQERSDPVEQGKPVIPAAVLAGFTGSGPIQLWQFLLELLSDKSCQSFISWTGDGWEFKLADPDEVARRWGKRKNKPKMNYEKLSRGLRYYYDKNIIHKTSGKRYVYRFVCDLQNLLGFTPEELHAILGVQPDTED
The method in brief: as §1

The target in a further assay is T10, SPDEF (Homo sapiens, UniProt O95238 1-335).
T10 sequence: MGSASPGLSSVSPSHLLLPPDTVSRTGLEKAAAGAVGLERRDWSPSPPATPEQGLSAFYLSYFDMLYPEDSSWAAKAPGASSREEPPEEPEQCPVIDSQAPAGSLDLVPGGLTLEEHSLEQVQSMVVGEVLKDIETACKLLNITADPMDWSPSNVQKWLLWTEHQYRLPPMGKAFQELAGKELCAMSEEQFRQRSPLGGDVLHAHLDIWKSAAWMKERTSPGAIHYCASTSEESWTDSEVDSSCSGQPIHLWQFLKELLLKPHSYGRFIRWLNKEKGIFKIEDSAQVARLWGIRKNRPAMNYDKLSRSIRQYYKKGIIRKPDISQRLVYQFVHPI
The method in brief:
as §1

For the next assay, the target named is T11, ELF5 (Homo sapiens, UniProt Q9UKW6-2 1-255).
T11 sequence: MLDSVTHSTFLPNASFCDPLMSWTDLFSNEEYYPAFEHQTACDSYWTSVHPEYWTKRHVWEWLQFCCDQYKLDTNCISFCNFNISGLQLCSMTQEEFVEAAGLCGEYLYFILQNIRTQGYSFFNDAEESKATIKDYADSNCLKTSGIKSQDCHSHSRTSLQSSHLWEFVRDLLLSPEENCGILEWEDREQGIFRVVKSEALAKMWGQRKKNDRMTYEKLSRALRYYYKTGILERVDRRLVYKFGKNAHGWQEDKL
Summed up: as §1

The target in another assay is T12, ETV3 (Homo sapiens, UniProt P41162-2 1-143).
T12 sequence: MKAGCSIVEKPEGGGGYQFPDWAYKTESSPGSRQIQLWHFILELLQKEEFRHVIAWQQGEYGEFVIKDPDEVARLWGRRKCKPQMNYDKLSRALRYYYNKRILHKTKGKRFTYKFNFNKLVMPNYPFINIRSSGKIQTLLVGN
The method in brief: as §1

The next assay concerns the target ETV6 (Homo sapiens, UniProt P41212 1-452). The method in brief: as §1

Chain of SPIB (Q01892 whole entry): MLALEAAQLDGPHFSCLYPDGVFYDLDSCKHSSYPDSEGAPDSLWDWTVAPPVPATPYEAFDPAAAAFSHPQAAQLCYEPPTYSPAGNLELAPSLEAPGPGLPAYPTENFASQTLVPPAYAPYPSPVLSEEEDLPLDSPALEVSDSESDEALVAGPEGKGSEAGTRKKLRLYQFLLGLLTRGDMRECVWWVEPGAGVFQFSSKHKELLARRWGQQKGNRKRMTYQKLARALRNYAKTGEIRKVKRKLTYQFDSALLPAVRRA
Chain of ETV6 (P41212 whole entry): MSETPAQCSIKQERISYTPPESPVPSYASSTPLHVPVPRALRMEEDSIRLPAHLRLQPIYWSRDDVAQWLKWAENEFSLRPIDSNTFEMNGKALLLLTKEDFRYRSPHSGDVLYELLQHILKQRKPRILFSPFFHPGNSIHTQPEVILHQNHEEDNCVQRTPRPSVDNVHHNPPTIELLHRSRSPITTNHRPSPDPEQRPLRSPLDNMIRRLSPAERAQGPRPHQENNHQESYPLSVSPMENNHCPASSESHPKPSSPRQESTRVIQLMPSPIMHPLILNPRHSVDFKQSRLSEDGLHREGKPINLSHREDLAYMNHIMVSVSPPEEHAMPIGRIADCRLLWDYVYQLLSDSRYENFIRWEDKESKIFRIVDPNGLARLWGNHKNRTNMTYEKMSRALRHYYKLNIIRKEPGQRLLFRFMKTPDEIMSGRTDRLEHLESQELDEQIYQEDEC
Chain of ELF1 (P32519 whole entry): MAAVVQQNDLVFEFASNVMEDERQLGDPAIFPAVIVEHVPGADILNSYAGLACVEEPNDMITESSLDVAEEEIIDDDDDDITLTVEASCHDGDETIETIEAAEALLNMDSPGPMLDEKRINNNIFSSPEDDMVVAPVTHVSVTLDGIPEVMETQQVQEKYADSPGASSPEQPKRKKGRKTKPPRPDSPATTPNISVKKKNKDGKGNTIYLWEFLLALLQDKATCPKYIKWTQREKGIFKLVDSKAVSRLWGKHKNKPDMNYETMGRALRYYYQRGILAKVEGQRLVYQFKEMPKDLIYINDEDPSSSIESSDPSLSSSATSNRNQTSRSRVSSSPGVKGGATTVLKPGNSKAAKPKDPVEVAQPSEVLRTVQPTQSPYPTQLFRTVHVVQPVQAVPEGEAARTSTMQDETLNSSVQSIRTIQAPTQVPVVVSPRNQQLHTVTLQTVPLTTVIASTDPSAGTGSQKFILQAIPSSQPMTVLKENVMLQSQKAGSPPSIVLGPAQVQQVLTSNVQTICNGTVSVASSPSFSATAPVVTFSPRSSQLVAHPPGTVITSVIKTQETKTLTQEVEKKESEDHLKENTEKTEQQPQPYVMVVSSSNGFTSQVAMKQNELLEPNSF
Chain of ETV1 (P50549 whole entry): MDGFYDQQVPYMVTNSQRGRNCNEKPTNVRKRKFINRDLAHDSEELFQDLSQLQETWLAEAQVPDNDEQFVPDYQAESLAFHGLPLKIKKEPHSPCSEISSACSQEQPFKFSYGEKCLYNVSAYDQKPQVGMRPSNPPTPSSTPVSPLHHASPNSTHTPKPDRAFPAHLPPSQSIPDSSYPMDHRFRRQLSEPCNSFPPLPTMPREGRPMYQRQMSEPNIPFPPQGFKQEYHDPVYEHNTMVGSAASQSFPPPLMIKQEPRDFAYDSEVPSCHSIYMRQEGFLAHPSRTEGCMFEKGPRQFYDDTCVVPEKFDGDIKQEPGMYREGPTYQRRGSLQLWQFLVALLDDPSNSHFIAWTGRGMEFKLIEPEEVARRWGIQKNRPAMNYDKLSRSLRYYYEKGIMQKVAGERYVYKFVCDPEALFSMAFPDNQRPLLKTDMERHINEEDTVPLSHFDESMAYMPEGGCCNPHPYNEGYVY
Chain of ETV5 (P41161 whole entry): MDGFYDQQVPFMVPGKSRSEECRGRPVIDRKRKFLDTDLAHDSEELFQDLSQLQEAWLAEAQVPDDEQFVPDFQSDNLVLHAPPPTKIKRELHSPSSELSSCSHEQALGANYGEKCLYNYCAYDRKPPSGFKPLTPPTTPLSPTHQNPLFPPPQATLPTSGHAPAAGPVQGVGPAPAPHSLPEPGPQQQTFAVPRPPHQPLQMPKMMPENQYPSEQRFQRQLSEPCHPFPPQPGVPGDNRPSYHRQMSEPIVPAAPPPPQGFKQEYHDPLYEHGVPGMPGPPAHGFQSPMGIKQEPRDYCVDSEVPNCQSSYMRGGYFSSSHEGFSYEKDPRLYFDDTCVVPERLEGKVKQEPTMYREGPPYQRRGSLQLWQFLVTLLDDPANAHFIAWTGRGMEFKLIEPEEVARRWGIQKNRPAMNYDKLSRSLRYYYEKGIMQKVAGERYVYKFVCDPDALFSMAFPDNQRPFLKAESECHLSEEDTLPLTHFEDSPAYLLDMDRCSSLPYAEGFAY
Chain of ELF4 (Q99607 whole entry): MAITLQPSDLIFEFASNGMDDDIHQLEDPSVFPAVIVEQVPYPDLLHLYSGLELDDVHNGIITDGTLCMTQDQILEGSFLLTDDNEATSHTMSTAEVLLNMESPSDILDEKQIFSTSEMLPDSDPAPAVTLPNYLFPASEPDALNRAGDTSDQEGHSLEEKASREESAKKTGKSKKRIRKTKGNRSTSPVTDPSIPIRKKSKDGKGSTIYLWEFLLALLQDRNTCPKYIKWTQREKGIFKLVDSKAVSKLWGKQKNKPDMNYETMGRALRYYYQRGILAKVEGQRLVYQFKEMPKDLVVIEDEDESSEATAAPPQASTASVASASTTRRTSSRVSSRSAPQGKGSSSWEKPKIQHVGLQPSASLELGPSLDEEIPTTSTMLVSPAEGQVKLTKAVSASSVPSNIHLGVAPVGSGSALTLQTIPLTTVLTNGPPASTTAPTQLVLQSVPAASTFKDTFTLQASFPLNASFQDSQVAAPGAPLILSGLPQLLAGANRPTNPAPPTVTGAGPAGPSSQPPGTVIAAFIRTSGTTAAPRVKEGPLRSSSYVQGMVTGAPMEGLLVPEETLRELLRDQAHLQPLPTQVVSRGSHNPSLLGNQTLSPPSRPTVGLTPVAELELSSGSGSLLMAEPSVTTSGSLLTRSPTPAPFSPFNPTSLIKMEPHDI

As to GCTATC, the binding signal was 1.07 fold enrichment (6-mer frequency, TF over GST control) in the assay with FLI1; 1.07 fold enrichment (6-mer frequency, TF over GST control) with ELK1; 1.1 fold enrichment (6-mer frequency, TF over GST control) with GABPA; 1.13 fold enrichment (6-mer frequency, TF over GST control) with ERG; 1.14 fold enrichment (6-mer frequency, TF over GST control) in the assay with ELF1; 1.14 fold enrichment (6-mer frequency, TF over GST control) with EHF. In addition, the binding signal is 1.12 fold enrichment (6-mer frequency, TF over GST control) in the assay with SPI1; 1.1 fold enrichment (6-mer frequency, TF over GST control) in the assay with SPIB; 1.08 fold enrichment (6-mer frequency, TF over GST control) with FEV; 1.09 fold enrichment (6-mer frequency, TF over GST control) with ETV5; 1.14 fold enrichment (6-mer frequency, TF over GST control) with ELF4; 1.09 fold enrichment (6-mer frequency, TF over GST control) with ETV1. In addition, the binding signal in the assay with ERF is 1.13 fold enrichment (6-mer frequency, TF over GST control); with ETV3L, 1.07 fold enrichment (6-mer frequency, TF over GST control); in the assay with ETS2, 1.01 fold enrichment (6-mer frequency, TF over GST control); with SPDEF it was 1.11 fold enrichment (6-mer frequency, TF over GST control); with ELF5, 1.04 fold enrichment (6-mer frequency, TF over GST control); with ETV3, 1.03 fold enrichment (6-mer frequency, TF over GST control). In addition, the binding signal in the assay with ETV6 was 1.06 fold enrichment (6-mer frequency, TF over GST control).

Source of the values: paper PMC7862700, “An all-to-all approach to the identification of sequence-specific readers for epigenetic DNA modifications on cytosine”.
